For test [1], the system named is Zika virus NS2B-NS3 protease (unlinked complex). In words: Primary screen GU Rhodamine qHTS for Zika virus inhibitors: Unlinked NS2B-NS3 protease assay (AID 1347159). Note: nearly all actives have a fitted effect of over 60% in size. Note: potency is the fitted concentration of half-maximal effect. Conditions: Recombinant ZIKV NS2B-NS3 protease, Rhodamine110 substrate fluorescence; series mostly up to 107 µM. In short, it runs like this:
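A qHTS format was used, with compound concentrations ranging up to 114 microM. Each compound was preincubated with 25 nM NS2B-NS3 protease, and the substrate was then added at 1.5 microM. Curves were fitted with a 4-parameter Hill model.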

Test [2] has as its system Zika virus NS2B-NS3 protease (linked construct). Briefly: Primary screen NINDS Rhodamine qHTS for Zika virus inhibitors (AID 1347160). Note: nearly all actives have a fitted effect of over 55% in size. Conditions: purified NS2B-NS3 protease, Rhodamine110 substrate fluorescence; series mostly up to 57.1 µM. In short, it runs like this:
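Kinetic fluorescence (Ex 480 nm, Em 540 nm) over 15 min with 1.5 microM Rhodamine110 peptide and 25 nM linked protease.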

Results filed as inconclusive are left out. Unmarked numbers belong to inactive results. Calls of active or inactive are those of the source. Calls come from the whole dose curve; as a rule, active = well fitted inhibition curve with a large enough effect; inconclusive = small, poorly fitted or top-dose-only effect; inactive = no such curve, though single readings can be large or run the other way. *1 amine or outer side, *2 acyl side, *3 side chain or, on linkers, in order; H or OH if unused. Where a SMILES comes first, the peptide text is derived from it. Bridges are numbered along the chain shown (N, C = ends). [ ]: non-standard residue; d: D form. The star is where a group is joined. pTerphenylCO(4''-OnC5H11) = CCCCCOc1ccc(-c2ccc(-c3ccc(C(=O)*)cc3)cc2)cc1; Orn(4R-OH,5R-OH) = O=C([C@H](C[C@@H](O)[C@@H](O)N[*:3])N[*:1])[*:2]; hTyr(3S-OH,4S-OH) = N[C@H](C(=O)O)[C@H](O)[C@@H](O)c1ccc(O)cc1; Pro(3S-OH,4S-Me) = C[C@H]1CN[C@H](C(=O)O)[C@H]1O; Hyp = O=C(O)[C@@H]1C[C@@H](O)CN1
% is set by controls: 0 for no effect and ±100 for the full control effect.

On to `CC(=O)OC1CC(O)(C(C)C)C2C(OC(=O)c3ccc(O)cc3)C=C(C)C(=O)CC12C` (stereo not given), for which the Potency entry in test [1] and in test [2] was “inactive” in each case.

Regarding `CCCc1cc(C)[nH]c(=O)c1CNC(=O)c1cc(-c2ccnc(N3CCN(C)CC3)c2)cc2c1cnn2C(C)C`, the Potency result in test [1] and in test [2] was “inactive” each time.

`COc1ccccc1C(=O)Nc1cccc(NC(=O)c2cccc(C)c2)c1`: the Potency result in test [1] and in test [2] was “inactive” each time.

Consider `CN1CCN(C2=Nc3ccccc3Nc3ccc(OS(=O)(=O)C(F)(F)F)cc32)CC1`, for which the Potency result in test [1] and in test [2] was “inactive” throughout.

Take `COc1ccc(CN2CCN(C(=O)CCNC(=O)c3ccc(C(C)(C)C)cc3)CC2)cc1`: the Potency result in test [1] and in test [2] was “inactive” each time.

With `CNC(C)C(=O)NC(C(=O)N1CCCC1C(=O)Nc1snnc1-c1ccccc1)C1CCCCC1` (stereo not given), the Potency result in test [1] and in test [2] was “inactive” each time.

As to `C[C@H](Nc1cc2c(-c3ccc4c(c3)OCO4)noc2cn1)c1ccccc1`, the Potency result in test [1] and in test [2] was “inactive” throughout.

With `CCC1C(=O)N(C)c2cnc(Nc3ccc(C(=O)NC4CCN(C)CC4)cc3OC)nc2N1C1CCCC1` (stereo not given), the Potency result in test [1] and in test [2] was “inactive” each time.

For `Cc1cc(-c2nc(-c3ccc(OC(F)(F)F)cc3)no2)nn1Cc1ccnc(N2CCN(C3CC3)CC2)c1`, the Potency entry in test [1] and in test [2] was “inactive” each time.

Turning to `O=C(Nc1ccccc1Cl)c1cnc2ccc(C3CCNCC3)cn12`, the Potency entry in test [1] and in test [2] was “inactive” throughout.

On to `COCCNCc1ccc(-c2cc3nccc(Oc4ccc(NC(=O)C5(C(=O)Nc6ccc(F)cc6)CC5)cc4F)c3s2)nc1`, for which the Potency entry in test [1] and in test [2] was “inactive” in each case.

`CC1=CC2/C=C(\C)CCC(O)C(=O)C(O)CC(=O)C23C(=O)NC(CC(C)C)C3C1C` (stereo not given): the Potency result in test [1] and in test [2] was “inactive” in each case.

Turning to `C=CC(=O)N1CCN(C(=O)CNc2cc(-c3ccccc3Cl)c(Cl)cc2OC)CC1`, the Potency result in test [1] and in test [2] was “inactive” in each case.

Take `Nc1c(S(=O)(=O)c2ccccc2)c2nc3ccccc3nc2n1-c1ccc(F)cc1`: the Potency result in test [1] and in test [2] was “inactive” in each case.

`CC1(C)C2CCC(CO[C@@H]3O[C@H](CO[C@@H]4OC[C@](O)(CO)[C@H]4O)[C@@H](O)[C@H](O)[C@H]3O)C1C2` (stereo not given in full): the Potency entry in test [1] and in test [2] was “inactive” each time.

For the molecule `CCCCCOc1ccc(-c2ccc(-c3ccc(C(=O)N[C@H]4C[C@@H](O)[C@@H](O)NC(=O)[C@@H]5[C@@H](O)[C@@H](C)CN5C(=O)[C@H]([C@@H](C)O)NC(=O)[C@H]([C@H](O)[C@@H](O)c5ccc(O)cc5)NC(=O)[C@@H]5C[C@@H](O)CN5C(=O)[C@H]([C@@H](C)O)NC4=O)cc3)cc2)cc1` ({pTerphenylCO(4''-OnC5H11)}-[Orn(4R-OH,5R-OH)]T[Hyp][hTyr(3S-OH,4S-OH)]T[Pro(3S-OH,4S-Me)]; lactam 1-C), in test [1], the Potency is 31.6 µM (active). In addition, in test [2], the Potency entry is “inactive”.

Regarding `O=C(c1ccccc1)c1c(O)cc(O)cc1O[C@@H]1O[C@H](CO)[C@@H](O)[C@H](O)[C@H]1O`, the Potency entry in test [1] and in test [2] was “inactive” each time.

Consider `CCOC(=O)C1=Cc2ccc(C(F)(F)C(F)(F)F)cc2N=C(N)C1`, for which the Potency entry in test [1] and in test [2] was “inactive” in each case.

For `CCc1c[nH]c2ncnc(N3CC[C@](N)(CNC(=O)c4ccc(F)cc4F)C3)c12`, the Potency entry in test [1] and in test [2] was “inactive” each time.

With `COc1cc(N2CCC(N)CC2)ccc1Nc1ncc(Cl)c(-c2c[nH]c3ccccc23)n1`, the Potency result in test [1] and in test [2] was “inactive” throughout.

As for `NC(=O)c1ccccc1Nc1ccnc(Nc2cccc(O)c2)n1`, the Potency result in test [1] and in test [2] was “inactive” in each case.

Turning to `C/C=C(\C)C(=O)OC1C(C)C2(O)C(C=C(CO)CC3(O)C(=O)C(C)=CC32)C2C(C)(C)C12OC(=O)C(C)C` (stereo not given), the Potency entry in test [1] and in test [2] was “inactive” each time.

In the case of `O=[N+]([O-])c1cn2c(n1)OC[C@@H](OCc1ccc(-c3ccc(OC(F)(F)F)cc3)nc1)C2`, the Potency entry in test [1] and in test [2] was “inactive” in each case.

As to `C=C1CC[C@@H](O)[C@]2(C)CC[C@H]3C(=C)C(=O)O[C@@H]3[C@@H]12`, the Potency entry in test [1] and in test [2] was “inactive” in each case.

As to `CNC1CN(c2ccc3c(=O)c(C(=O)O)cn(-c4nccs4)c3n2)CC1OC` (stereo not given), the activity change, negative = inhibition in test [1] is 18.7% [at 19.1 µM]; in test [2] it was 19.1% [at 10.7 µM].

Consider `Cc1cccc(C#Cc2cc(F)cc(C#N)c2)n1`, for which the Potency result in test [1] and in test [2] was “inactive” in each case.

Regarding `COc1ccccc1OCCN1CC(COc2cccc3[nH]c4ccccc4c23)OCC1=O` (stereo not given), the Potency result in test [1] and in test [2] was “inactive” throughout.

`COc1cccc(-c2cn(-c3ccc(CCN4CCC(O)CC4)cc3)c3ncnc(N)c23)c1`: the Potency entry in test [1] and in test [2] was “inactive” throughout.

Regarding `CC(C)CCNC(=O)[C@H](CC(C)C)NC(=O)[C@H]1O[C@@H]1C(=O)O`, the Potency entry in test [1] and in test [2] was “inactive” throughout.

Regarding `C[C@@H]1O[C@@H](O[C@H]2CC[C@@]3(C)C(CC[C@]4(C)C3CC=C3[C@@H]5CC(C)(C)CC[C@]5(C(=O)O[C@@H]5O[C@H](CO)[C@@H](O)[C@H](O)[C@H]5O)CC[C@]34C)[C@]2(C)CO)[C@H](O)[C@H](O[C@@H]2O[C@H](CO)[C@@H](O)[C@H](O)[C@H]2O)[C@H]1O` (stereo not given in full), the Potency result in test [1] and in test [2] was “inactive” throughout.
